According to PubChem BioAssay (NCI):
Several values for one entry are separate records, joined by “and”; a condition that tells them apart may be missing. Identical values can stand only once. Compounds without any hit were thinned out: in the full panel of roughly 83,000, 20% have a hit.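 Values shown are percent growth following 48 h exposure of cells in 96-well plates to a single concentration of compound; below 10 was considered active.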 Values without a mark were called inactive. Activity calls are given as the source filed them.

Experiments:
Assay in all cases: NCI-60 one-dose screen, 48 h (100 = growth as untreated, 0 = no growth, -100 = all killed)
Details in all cases: 10 µM unless noted
[1] = test system: HCT-15 colon
[2] = test system: HT29 colon
[3] = test system: SNB-75 CNS
[4] = test system: SNB-19 CNS
[5] = test system: U251 CNS
[6] = test system: PC-3 prostate
[7] = test system: SK-MEL-5 melanoma
[8] = test system: UACC-62 melanoma
[9] = test system: LOX IMVI melanoma
[10] = test system: SK-MEL-28 melanoma

SMILES | growth [1] | growth [2] | growth [3] | growth [4] | growth [5] | growth [6] | growth [7] | growth [8] | growth [9] | growth [10]
CC[C@H](CC[C@@H](C)[C@H]1CC[C@H]2[C@@H]3CC[C@H]4C[C@]5(CC[C@]4(C)[C@H]3CC[C@]12C)OO[C@](C)(C(F)(F)F)O5)C(C)C | 97% | 102% | 66.7% | 90.4% | 100% | 94.2% | 99.4% | 83.2% | 92.9% | 89.9%
CCOC(=O)c1ccccc1C(=O)OCC | 93.8% | 102% | 83.3% | 105% | 99.9% | 113% | 110% | 91.4% | 97.9% | 114%
CC1OC(=O)C(C(C)C)NC(=O)C(C(C)C)OC(=O)C(C(C)C)NC(=O)C(C)OC(=O)C(C(C)C)NC(=O)C(C(C)C)OC(=O)C(C(C)C)NC(=O)C(C)OC(=O)C(C(C)C)NC(=O)C(C(C)C)OC(=O)C(C(C)C)NC1=O (stereo not given) | -3.27% (active) | -32.3% (active) | -18.5% (active) | -17% (active) | -41.9% (active) | -49.8% (active) | -74.5% (active) | 5.04% (active) | -26.4% (active) | -28.8% (active)
CN(C)c1ccc(C=C2C(=O)NC(=O)NC2=O)cc1 | 102% | 113% | 92% | 99.6% | 97% | 105% | 94.4% | 94.5% | 85.8% | 92.5%
Cc1cc(NC(=O)NCCCOc2ccc(N3C(N)=NC(N)=NC3(C)C)cc2Cl)ccc1S(=O)(=O)F | 90.2% | 4.91% (active) | 53.1% | 27.7% | 15.8% | 11.9% | 22.6% | 25.2% | 14.4% | 48.9%
[N-]=[N+]=CC(=O)CCC(=O)C=[N+]=[N-] | 111% | 107% | 96.6% | 99.6% | 100% | 86% | 116% | 96.5% | 94.9% | 112%
CCOC(=O)P(=O)(OCC)OCC | 101% | 102% | 115% | 97.9% | 109% | 92.5% | 107% | 96.9% | 91.6% | 106%
Nc1ccc(S(=O)(=O)F)cc1 | 107% | 103% | 99.5% | 105% | 105% | 105% | 106% | 105% | 99.4% | 114%
CCCCS(=O)(=O)Cl | 108% | 113% | 93.5% | 110% | 105% | 89.6% | 98.2% | 106% | 99.9% | 107%
C[C@]12CCC(=O)C[C@@H]1CC[C@@H]1[C@@H]2CC[C@]2(C)[C@@H](OC(=O)N(CCCl)N=O)CC[C@@H]12 | 27.9% | 31.6% | 39.4% | 31% | 16.1% | 36.3% | 22.8% | 13.5% | 22.6% | 63.1%
O=C1c2ccccc2C(=O)N1N1CC1c1ccccc1 (stereo not given) | 101% | 110% | 100% | 104% | 104% | 97.7% | 101% | 105% | 96.6% | 108%
CC[C@H](C)[C@H](NC(=O)CN(C)C)C(=O)N(C)[C@H](C[C@@H](OC(C)=O)c1nc(C(=O)NC23C4C5C2C2C3C4C52C(=O)OC)cs1)C(C)C (stereo not given in full) | 14.7% | 2.31% (active) | 30.1% | 40.2% | 16.7% | 25.6% | 5.45% (active) | 29.9% | 15.3% | 61.5%
CCC(Br)(CC)C(=O)NC(N)=O | 103% | 108% | 86.1% | 104% | 105% | 91.4% | 99.2% | 100% | 102% | 109%
O=C(O)CNCP(=O)(O)O | 123% | 98.6% | 96.5% | 123% | 98.3% | 106% | 111% | 105% | 95.7% | 120%
COc1ccc2c(c1)c(-c1nc(-c3c[nH]c4ncccc34)cs1)cn2CCCCN1CCOCC1 | -31.7% (active) | -84.4% (active) | 40.1% | 52.4% | 4.84% (active) | 30.1% | 26% | 20.4% | -34.7% (active) | -90.3% (active)
Oc1ccc(O)c(Cl)c1 | 96.4% and 110% | 103% and 107% | 72.2% and 85.8% | 111% | 94.6% and 101% | 84.3% and 94.2% | 91.3% and 95.2% | 93.9% and 101% | 94.4% and 93.9% | 115% and 122%
CC1(C)S[C@H]2CC[C@H]3OC(=O)[C@@H]1N23 | 106% | 106% | 90.9% | 101% | 115% | 87% | 111% | 93.4% | 103% | 108%
C=C[Se]CC(=O)/C=C/c1ccccc1 | 96.3% | 80.7% | 49.4% | 31.3% | 26.4% | 29.1% | 92.2% | 92.4% | 93.9% | 96.1%
COc1ccc(/C=C(/C)[N+](=O)[O-])cc1OC | -25.4% (active) and -17.4% (active) | -70.6% (active) and -16.3% (active) | 78.5% and 53.6% | 65.9% and 79.3% | -46.5% (active) and -15.8% (active) | 19.4% and 47.7% | 52.9% and 47.9% | 46.1% and 23.8% | -51.5% (active) and -88.8% (active) | -50.9% (active) and 4.89% (active)
CC/C(=C(\c1ccc(OCCN2CCOCC2)cc1)c1ccc(OC(=O)Cc2ccccc2)cc1)c1ccc(Cl)cc1 | 112% | 95.1% | 114% | 99.6% | 103% | 95.3% | 107% | 99.7% | 99% | 101%
O=c1c2ccccc2nc(-c2ccccc2Cl)n1-c1nnc(C(F)(F)F)s1 | 21.1% | 30.3% | 53.9% | 33.2% | 16.6% | 20% | 9.47% (active) | 10.3% | 31.3% | 30.2%
O=S(OO)c1cc(Cl)c(O)c(Cl)c1 (stereo not given) | 99.2% | 113% | 78.5% | 104% | 94% | 94.7% | 104% | 101% | 96.4% | 98.9%
COc1ccc2c(c1)C1(C)CCN(C)CC(C1)C2O (stereo not given) | 97.6% | 98.5% | 84.2% | 103% | 99.3% | 88.6% | 99.5% | 108% | 98.4% | 108%
NC1CN2CCC1CC2 (stereo not given) | 99.3% | 99.8% | 73.9% | 101% | 103% | 90.7% | 110% | 90.4% | 97.2% | 100%
